Results filed as inconclusive are left out. Entries that show only a call come without a potency. Calls of active or inactive are those of the source. Calls follow the shape of the dose curve; as a rule, active = well fitted inhibition curve with a large enough effect; inconclusive = small, poorly fitted or top-dose-only effect; inactive = flat fitted curve, though single readings scatter.
Molecular target: Voltage-gated inwardly rectifying potassium channel KCNH2 (Homo sapiens) (UniProt Q12809)
Sequence (Q12809 whole entry, looked up): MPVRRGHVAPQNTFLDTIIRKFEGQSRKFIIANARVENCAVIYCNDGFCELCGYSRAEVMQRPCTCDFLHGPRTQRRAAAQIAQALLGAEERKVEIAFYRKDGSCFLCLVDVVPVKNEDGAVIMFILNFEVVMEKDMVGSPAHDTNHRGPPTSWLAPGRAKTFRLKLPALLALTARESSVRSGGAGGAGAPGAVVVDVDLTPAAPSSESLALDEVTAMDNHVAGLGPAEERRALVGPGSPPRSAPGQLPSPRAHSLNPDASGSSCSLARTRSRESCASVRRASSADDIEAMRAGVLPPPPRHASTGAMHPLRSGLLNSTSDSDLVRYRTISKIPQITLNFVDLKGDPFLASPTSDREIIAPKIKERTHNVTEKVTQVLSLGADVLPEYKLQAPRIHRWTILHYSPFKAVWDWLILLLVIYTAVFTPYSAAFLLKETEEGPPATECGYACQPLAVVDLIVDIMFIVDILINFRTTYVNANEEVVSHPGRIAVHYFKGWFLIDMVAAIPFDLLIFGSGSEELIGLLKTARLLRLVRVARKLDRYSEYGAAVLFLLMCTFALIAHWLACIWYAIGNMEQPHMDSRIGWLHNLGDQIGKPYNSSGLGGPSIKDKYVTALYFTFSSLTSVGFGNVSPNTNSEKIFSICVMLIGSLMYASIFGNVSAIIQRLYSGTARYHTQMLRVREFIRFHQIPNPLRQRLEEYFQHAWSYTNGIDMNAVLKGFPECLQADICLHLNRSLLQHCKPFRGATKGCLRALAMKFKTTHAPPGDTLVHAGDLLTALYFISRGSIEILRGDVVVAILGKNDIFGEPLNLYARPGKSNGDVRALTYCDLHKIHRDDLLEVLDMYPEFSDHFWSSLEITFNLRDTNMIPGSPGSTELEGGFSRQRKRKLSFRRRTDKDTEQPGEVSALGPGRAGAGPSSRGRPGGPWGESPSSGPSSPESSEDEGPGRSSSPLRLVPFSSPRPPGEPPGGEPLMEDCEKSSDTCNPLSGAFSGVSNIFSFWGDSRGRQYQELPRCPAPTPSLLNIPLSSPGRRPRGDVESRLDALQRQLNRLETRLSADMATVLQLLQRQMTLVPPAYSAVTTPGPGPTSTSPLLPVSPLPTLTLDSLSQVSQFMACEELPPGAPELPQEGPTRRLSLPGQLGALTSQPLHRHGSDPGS
Assay: qHTS Assay for Small Molecule Inhibitors of the Human hERG Channel Activity (AID 588834);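 also: lower thallium flux fluorescence means stronger hERG block; nearly all actives have a fitted effect of over 50% in size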
Summary of the method: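 U2OS cells BacMam-transduced with hERG, 2000 cells/well, compound ~10 min at 37 °C before stimulation buffer. FluxOR thallium flux fluorescence read kinetically on FDSS; decrease indicates block; AC50 from Hill fits.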
Potency is read from the fitted curve at half-maximal effect.

SMILES	Potency
O=C(O)c1cc(O)c2c(c1)[C@H]([C@H]1c3cc(C(=O)O)cc(O)c3C(=O)c3c(O[C@@H]4O[C@H](CO)[C@@H](O)[C@H](O)[C@H]4O)cccc31)c1cccc(O[C@@H]3O[C@H](CO)[C@@H](O)[C@H](O)[C@H]3O)c1C2=O	inactive
Cn1nnnc1SCC1=C(C(=O)O)N2C(=O)[C@@H](NC(=O)[C@H](O)c3ccccc3)[C@H]2SC1	inactive
CNC(C)CCC=C(C)C (stereo not drawn)	1580 nM (active)
CCC(=O)OC(OP(=O)(CCCCc1ccccc1)CC(=O)N1C[C@H](C2CCCCC2)C[C@H]1C(=O)O)C(C)C (stereo partly drawn)	inactive
CCOC(=O)Oc1c(OC)cc(C(=O)O[C@@H]2C[C@@H]3CN4CCc5c([nH]c6cc(OC)ccc56)[C@H]4C[C@@H]3[C@H](C(=O)OC)[C@H]2OC)cc1OC	2240 nM (active)
OC[C@H]1OC([S-])[C@H](O)[C@@H](O)[C@@H]1O.[Au+] (stereo partly drawn)	inactive
CCCCCCCCCCCCCCCCCCOCC(COP(=O)([O-])OCC[N+](C)(C)C)OC (stereo not drawn)	inactive
CC(C)CCC[C@@H](C)[C@H]1CC(=O)C2=C3CC[C@H]4C[C@@H](O)CC[C@]4(C)[C@H]3CC[C@@]21C	inactive
CC(=C\c1ccccc1)/C=C1/SC(=S)N(CC(=O)O)C1=O	inactive
C=C1[C@@H]2CC[C@@H](C2)C1(C)C	inactive
O=C(O)c1ccc(NC2OC[C@@H](O)[C@H](O)[C@H]2O)cc1 (stereo partly drawn)	inactive
O=C1/C(=C\c2cccs2)CCC/C1=C\c1cccs1	inactive
CCN1C(=O)NC(c2ccccc2)C1=O (stereo not drawn)	inactive
